# Test results taken from PubChem BioAssay (EPA / NIEHS).
# Inconclusive results are not listed. Calls of active or inactive are those of the source. How the source made its calls, unless noted: active means hit-call score of the fitted dose curve at least 0.9, where 1 is the maximum; inactive means score below 0.9.
# Columns and labels:
# [1] = target: Estrogen-related receptor gamma (Homo sapiens) (UniProt P62508); experiment: ATG_ERRg_TRANS: Attagene TRANS-FACTORIAL HepG2 Assay for human Estrogen-Related Receptor gamma (ERRg) (AID 2282977; active means hit-call score of the fitted dose curve at least 0.9, where 1 is the maximum;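 further: hits increase reporter signal over DMSO so potencies reflect activators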); settings: HepG2 Attagene TRANS reporter, ERRg transactivation
# Chain of Estrogen-related receptor gamma (Homo sapiens) (P62508 whole entry, looked up, the tested form may be a part): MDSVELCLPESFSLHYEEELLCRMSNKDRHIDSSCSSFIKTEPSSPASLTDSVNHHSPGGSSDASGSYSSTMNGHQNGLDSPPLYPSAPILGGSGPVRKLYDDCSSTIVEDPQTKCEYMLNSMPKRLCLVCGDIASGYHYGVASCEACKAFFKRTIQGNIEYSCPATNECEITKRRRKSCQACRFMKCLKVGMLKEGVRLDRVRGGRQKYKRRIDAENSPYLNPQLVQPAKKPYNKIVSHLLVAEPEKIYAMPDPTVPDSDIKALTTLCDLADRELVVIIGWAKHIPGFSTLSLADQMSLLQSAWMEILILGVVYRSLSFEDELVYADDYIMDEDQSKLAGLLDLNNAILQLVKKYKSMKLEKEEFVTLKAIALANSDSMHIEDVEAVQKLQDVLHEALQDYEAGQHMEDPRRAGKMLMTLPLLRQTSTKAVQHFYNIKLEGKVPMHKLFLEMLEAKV
# Method in brief: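 HepG2 cells transiently transfected with multiplexed GAL4-UAS reporter units driven by chimeric NR-Gal4 proteins; 24 h exposure. Reporter mRNA quantified by RT-PCR, fluorescent labelling, HpaI digestion and capillary electrophoresis; gain of signal vs DMSO.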
# [2] = target: Glucocorticoid receptor (Homo sapiens) (UniProt P04150); experiment: ATG_GR_TRANS: Attagene TRANS-FACTORIAL HepG2 Assay for human Glucocorticoid Receptor (GR) (AID 2282978; active means hit-call score of the fitted dose curve at least 0.9, where 1 is the maximum;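 further: activators score as hits since higher reporter transcript over DMSO is fitted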); settings: HepG2 Attagene TRANS GR reporter, mRNA transcription
# Chain of Glucocorticoid receptor (Homo sapiens) (P04150 whole entry, looked up, the tested form may be a part): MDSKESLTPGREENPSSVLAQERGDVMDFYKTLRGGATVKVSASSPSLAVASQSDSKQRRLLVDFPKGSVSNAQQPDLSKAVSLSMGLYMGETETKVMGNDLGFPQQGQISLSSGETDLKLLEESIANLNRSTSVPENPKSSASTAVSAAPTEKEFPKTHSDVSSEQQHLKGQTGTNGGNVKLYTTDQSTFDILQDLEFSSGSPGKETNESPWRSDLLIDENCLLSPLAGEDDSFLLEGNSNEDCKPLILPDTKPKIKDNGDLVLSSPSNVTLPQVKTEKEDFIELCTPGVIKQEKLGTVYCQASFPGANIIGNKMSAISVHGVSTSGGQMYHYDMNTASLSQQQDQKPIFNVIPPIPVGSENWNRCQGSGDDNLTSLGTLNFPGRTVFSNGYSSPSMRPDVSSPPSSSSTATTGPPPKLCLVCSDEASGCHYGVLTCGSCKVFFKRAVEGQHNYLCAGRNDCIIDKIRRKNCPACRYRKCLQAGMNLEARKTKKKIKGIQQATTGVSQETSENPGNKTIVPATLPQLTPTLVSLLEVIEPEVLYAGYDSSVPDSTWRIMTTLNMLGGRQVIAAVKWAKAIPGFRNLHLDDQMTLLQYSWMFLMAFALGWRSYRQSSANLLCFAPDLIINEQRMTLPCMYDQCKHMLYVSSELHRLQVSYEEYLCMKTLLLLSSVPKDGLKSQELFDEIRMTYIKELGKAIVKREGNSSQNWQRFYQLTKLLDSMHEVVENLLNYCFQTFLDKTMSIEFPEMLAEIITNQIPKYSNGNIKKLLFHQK
# Method in brief: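 HepG2 transient transfection, multiple reporter units, GAL4-UAS under NR-GAL4 chimera control. 24 h treatment. Reporter mRNA by RT-PCR/CE fluorescence, DMSO as negative control.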
# [3] = ATG_M_06_TRANS: Attagene TRANS-FACTORIAL HepG2 Assay for M06 Transcription Factor (Internal Marker) (AID 2282983; active means hit-call score of the fitted dose curve at least 0.9, where 1 is the maximum;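 further: reporter transcript level by RT-PCR then capillary electrophoresis fluorescence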); settings: HepG2 Attagene TRANS M06 internal marker reporter
# Method in brief: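 HepG2 cells transiently transfected with multiplexed GAL4-UAS reporter transcription units; after 24 h compound exposure, reporter mRNA measured by RT-PCR, FAM-labelled primer extension, HpaI digestion and capillary electrophoresis. Gain-of-signal fitted versus DMSO baseline; background control readout.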
# [4] = ATG_M_32_TRANS: Attagene TRANS-FACTORIAL HepG2 Assay for M32 Transcription Factor (Internal Marker) (AID 2282984; active means hit-call score of the fitted dose curve at least 0.9, where 1 is the maximum); settings: HepG2 Attagene TRANS M32 internal marker reporter
# Method in brief: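 Measures reporter mRNA induction in human HepG2 liver cells after 24 h chemical treatment. Transcripts from transiently transfected GAL4-UAS reporter units are amplified, fluorescently labelled and sized by capillary electrophoresis; gain of signal relative to DMSO.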
# [5] = target: Transcriptional activator Myb (Homo sapiens) (UniProt P10242); experiment: ATG_Myb_CIS: Attagene CIS-FACTORIAL HepG2 Assay for human Myeloblastosis (Myb) Proto-Oncogene Transcription Factor (AID 2282986); settings: HepG2 Attagene CIS-FACTORIAL Myb reporter transcription; actives raise or lower the signal
# Chain of Transcriptional activator Myb (Homo sapiens) (P10242 whole entry, looked up): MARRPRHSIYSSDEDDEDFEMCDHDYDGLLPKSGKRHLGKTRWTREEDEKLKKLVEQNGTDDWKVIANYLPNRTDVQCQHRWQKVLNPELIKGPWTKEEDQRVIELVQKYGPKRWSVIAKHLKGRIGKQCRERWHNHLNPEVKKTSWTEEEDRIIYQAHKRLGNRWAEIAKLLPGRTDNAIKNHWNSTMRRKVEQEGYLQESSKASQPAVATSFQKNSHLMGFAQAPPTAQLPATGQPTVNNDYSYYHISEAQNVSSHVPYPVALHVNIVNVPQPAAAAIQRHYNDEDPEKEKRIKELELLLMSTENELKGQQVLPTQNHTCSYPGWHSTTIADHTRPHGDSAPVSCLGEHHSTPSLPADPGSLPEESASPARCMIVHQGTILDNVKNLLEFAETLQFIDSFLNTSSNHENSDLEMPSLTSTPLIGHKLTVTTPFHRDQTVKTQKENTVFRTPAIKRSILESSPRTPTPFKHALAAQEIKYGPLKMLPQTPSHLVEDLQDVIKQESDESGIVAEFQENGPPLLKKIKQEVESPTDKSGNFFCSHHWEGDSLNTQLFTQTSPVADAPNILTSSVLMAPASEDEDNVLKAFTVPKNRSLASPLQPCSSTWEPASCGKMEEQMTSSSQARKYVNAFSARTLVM
# Method in brief: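 Multiplexed cis-reporter system in HepG2: transient transfection, 24 h treatment, mRNA readout by RT-PCR and capillary electrophoresis. Both increases and decreases are scored versus DMSO negative control.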
# [6] = target: Nuclear respiratory factor 1 (Homo sapiens) (UniProt Q16656); experiment: ATG_NRF1_CIS: Attagene CIS-FACTORIAL HepG2 Assay for human Nuclear Respiratory Factor 1 (NRF1) Orphan Gene (AID 2282987); settings: HepG2 NRF1 cis-element reporter, Attagene multiplex; actives raise or lower the signal
# Chain of Nuclear respiratory factor 1 (Homo sapiens) (Q16656 whole entry, looked up): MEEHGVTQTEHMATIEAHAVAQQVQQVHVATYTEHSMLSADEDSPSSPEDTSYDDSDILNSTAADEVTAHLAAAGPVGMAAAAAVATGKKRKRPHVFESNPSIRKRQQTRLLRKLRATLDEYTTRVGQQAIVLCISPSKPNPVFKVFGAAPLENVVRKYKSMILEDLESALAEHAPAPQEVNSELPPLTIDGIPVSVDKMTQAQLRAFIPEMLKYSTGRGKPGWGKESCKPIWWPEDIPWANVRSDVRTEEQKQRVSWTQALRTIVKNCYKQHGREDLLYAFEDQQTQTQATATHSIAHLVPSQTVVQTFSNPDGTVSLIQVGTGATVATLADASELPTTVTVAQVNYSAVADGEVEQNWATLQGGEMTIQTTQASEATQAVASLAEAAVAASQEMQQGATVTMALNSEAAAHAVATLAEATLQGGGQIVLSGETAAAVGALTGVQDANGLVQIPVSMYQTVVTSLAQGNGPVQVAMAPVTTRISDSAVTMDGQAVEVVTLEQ
# Method in brief: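 Endogenous factor activity was captured via cis-element-driven reporter transcripts in HepG2 cells. Following 24 h chemical treatment, transcripts were quantified by RT-PCR and capillary electrophoresis.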
# [7] = ATG_NFI_CIS: Attagene CIS-FACTORIAL HepG2 Assay for human Nuclear Factor I (NFI) (AID 2282989); settings: HepG2 cis-regulatory reporter, NFI response element transcription; actives raise or lower the signal
# Method in brief: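 Transfected HepG2 liver cells, exposed 24 h, supplied total RNA for oligo(dT) reverse transcription and reporter-specific PCR. Labelled, HpaI-cut fragments were sized by capillary electrophoresis; DMSO set the baseline for bidirectional fitting.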
# [8] = target: Myc proto-oncogene protein (Homo sapiens) (UniProt P01106); experiment: ATG_Myc_CIS: Attagene CIS-FACTORIAL HepG2 Assay for human Myelocytomatosis (Myc) Proto-Oncogene Transcription Factor (AID 2282990); settings: HepG2, Attagene cis-reporter transcription factor activity; actives raise or lower the signal
# Chain of Myc proto-oncogene protein (Homo sapiens) (P01106 whole entry, looked up): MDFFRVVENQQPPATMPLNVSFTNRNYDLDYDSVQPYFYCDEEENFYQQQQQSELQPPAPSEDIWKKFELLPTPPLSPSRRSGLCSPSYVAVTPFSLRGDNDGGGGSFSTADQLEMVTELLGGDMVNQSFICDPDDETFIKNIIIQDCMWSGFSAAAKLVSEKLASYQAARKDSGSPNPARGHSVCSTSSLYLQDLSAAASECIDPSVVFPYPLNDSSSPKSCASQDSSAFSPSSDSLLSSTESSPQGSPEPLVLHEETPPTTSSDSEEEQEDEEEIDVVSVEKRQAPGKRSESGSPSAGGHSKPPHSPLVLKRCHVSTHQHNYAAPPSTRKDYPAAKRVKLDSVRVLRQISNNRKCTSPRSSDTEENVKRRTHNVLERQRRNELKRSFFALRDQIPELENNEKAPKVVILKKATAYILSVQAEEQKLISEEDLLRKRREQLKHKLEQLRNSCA
# Method in brief: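 HepG2, transient MRTU transfection (cis promoters, endogenous TFs); 24 h dosing; TriZol RNA → oligo(dT) RT → PCR → 6-FAM primer extension → HpaI cut → CE. Bidirectional fit vs DMSO.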
# [9] = ATG_NF_kB_CIS: Attagene CIS-FACTORIAL HepG2 Assay for human Nuclear Factor Kappa B (NF-kB) (AID 2282991); settings: HepG2 Attagene cis-factorial NF-kB reporter mRNA; actives raise or lower the signal
# Method in brief: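 After 24 h compound incubation, transfected HepG2 cells yield total RNA; reporter cDNA is PCR-amplified, end-labelled with 6-FAM, HpaI-digested and analysed on a genetic analyser. Endogenous factor activity, DMSO-referenced bidirectional fit.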
# [10] = ATG_NRF2_ARE_CIS: Attagene CIS-FACTORIAL HepG2 Assay for human Nuclear Factor Erythroid 2 Related Factor 2 (NFR2) response to Antioxidant Response Elements (ARE) (AID 2282992); settings: HepG2 Attagene ARE/NRF2 reporter, transcription factor activity; actives raise or lower the signal;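 on AC50: reporter mRNA level measured by RT-PCR and capillary electrophoresis fluorescence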
# Method in brief: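 Cis-factorial assay: transfected HepG2 reporter library, 24 h dosing, mRNA readout via RT-PCR/CE; DMSO-referenced bidirectional analysis.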
# [11] = ATG_Oct_MLP_CIS: Attagene CIS-FACTORIAL HepG2 Assay for human Octamer-Binding Transcription Factor (Oct) (AID 2282993); settings: HepG2 Attagene cis-factorial Oct reporter, mRNA; actives raise or lower the signal
# Method in brief: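 Using HepG2 cells bearing transfected cis-reporter constructs, mRNA induction was read after 24 h by fluorescent RT-PCR and capillary electrophoresis, with DMSO defining baseline for gain- or loss-of-signal fits.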
# [12] = target: Bile acid receptor (Homo sapiens) (UniProt Q96RI1); experiment: ATG_FXR_TRANS: Attagene TRANS-FACTORIAL HepG2 Assay for Farnesoid X Receptor (FXR) (AID 2282979; active means hit-call score of the fitted dose curve at least 0.9, where 1 is the maximum;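 further: hits raise reporter mRNA above DMSO so AC50 marks FXR activation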); settings: HepG2 Attagene TRANS FXR-GAL4 reporter transcription
# Chain of Bile acid receptor (Homo sapiens) (Q96RI1 whole entry, looked up, the tested form may be a part): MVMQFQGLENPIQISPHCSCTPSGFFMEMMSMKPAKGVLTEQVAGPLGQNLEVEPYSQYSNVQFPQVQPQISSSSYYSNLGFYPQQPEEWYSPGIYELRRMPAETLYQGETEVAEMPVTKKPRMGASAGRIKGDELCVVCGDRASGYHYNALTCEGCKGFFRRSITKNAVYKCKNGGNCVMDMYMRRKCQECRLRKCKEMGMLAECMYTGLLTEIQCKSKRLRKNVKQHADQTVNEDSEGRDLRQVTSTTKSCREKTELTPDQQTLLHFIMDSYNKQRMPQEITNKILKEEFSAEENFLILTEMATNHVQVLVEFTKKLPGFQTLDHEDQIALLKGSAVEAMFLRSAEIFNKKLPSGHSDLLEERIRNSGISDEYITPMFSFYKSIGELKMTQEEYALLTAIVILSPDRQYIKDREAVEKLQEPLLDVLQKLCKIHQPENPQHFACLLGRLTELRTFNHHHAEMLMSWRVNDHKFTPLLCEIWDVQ
# Method in brief: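 HepG2 cells transiently transfected with reporter constructs in which a chimeric FXR-GAL4 protein drives a GAL4-UAS reporter; 24 h compound exposure. Reporter mRNA measured by RT-PCR, FAM labelling, HpaI digestion and capillary electrophoresis; gain-of-signal versus DMSO.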
# [13] = target: Oxysterols receptor LXR-alpha (Homo sapiens) (UniProt Q13133); experiment: ATG_LXRa_TRANS: Attagene TRANS-FACTORIAL HepG2 Assay for human Liver X Receptor alpha (LXRa) (AID 2282980; active means hit-call score of the fitted dose curve at least 0.9, where 1 is the maximum); settings: HepG2 Attagene TRANS reporter, LXRa transactivation
# Method in brief: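 HepG2 cells were transiently transfected with multiplexed reporter units driven by chimeric LXRa–GAL4 fusion proteins, then dosed for 24 h. Reporter mRNA was quantified by RT-PCR, fluorescent labelling and capillary electrophoresis; gain of signal fitted against DMSO baseline.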
# [14] = target: Nuclear receptor subfamily 4 group A member 2 (Homo sapiens) (UniProt P43354); experiment: ATG_NURR1_TRANS: Attagene TRANS-FACTORIAL HepG2 Assay for human Nuclear Receptor Related Protein 1 (NURR1) (AID 2282985; active means hit-call score of the fitted dose curve at least 0.9, where 1 is the maximum); settings: HepG2 Attagene TRANS reporter, mRNA readout
# Method in brief: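 Transient transfection of HepG2, human liver cells, with multiple GAL4-UAS reporter transcription units. Cells dosed 24 h, RNA isolated, reverse-transcribed, PCR-amplified, FAM-labelled, HpaI-digested, sized by capillary electrophoresis. DMSO served as negative control.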
# [15] = target: Cellular tumor antigen p53 (Homo sapiens) (UniProt P04637); experiment: ATG_p53_CIS: Attagene CIS-FACTORIAL HepG2 Assay for human p53 Transcription Factor (AID 2282994); settings: HepG2 p53 cis-element reporter, Attagene mRNA; actives raise or lower the signal
# Chain of Cellular tumor antigen p53 (Homo sapiens) (P04637 whole entry, looked up): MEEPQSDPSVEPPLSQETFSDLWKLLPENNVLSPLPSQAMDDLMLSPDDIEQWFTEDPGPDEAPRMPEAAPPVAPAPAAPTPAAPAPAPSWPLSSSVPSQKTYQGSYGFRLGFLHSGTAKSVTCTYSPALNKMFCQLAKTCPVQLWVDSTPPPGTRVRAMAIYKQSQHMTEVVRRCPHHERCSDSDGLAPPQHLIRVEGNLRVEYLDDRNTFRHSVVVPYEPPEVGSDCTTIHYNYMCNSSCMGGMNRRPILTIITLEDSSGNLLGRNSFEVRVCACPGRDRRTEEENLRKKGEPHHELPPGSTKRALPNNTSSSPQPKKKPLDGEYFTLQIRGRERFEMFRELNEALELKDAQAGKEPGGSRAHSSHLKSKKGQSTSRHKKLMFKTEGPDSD
# Method in brief: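 Using HepG2 hepatoma cells carrying cis-acting multiplexed reporters, mRNA induction is detected after a 24 h exposure. Gain- and loss-of-signal responses are fitted relative to DMSO-treated cells.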
# [16] = target: Oxysterols receptor LXR-beta (Homo sapiens) (UniProt P55055); experiment: ATG_LXRb_TRANS: Attagene TRANS-FACTORIAL HepG2 Assay for human Liver X Receptor beta (LXRb) (AID 2282981; active means hit-call score of the fitted dose curve at least 0.9, where 1 is the maximum); settings: HepG2 Attagene TRANS GAL4-LXRb reporter, mRNA
# Chain of Oxysterols receptor LXR-beta (Homo sapiens) (P55055 whole entry, looked up, the tested form may be a part): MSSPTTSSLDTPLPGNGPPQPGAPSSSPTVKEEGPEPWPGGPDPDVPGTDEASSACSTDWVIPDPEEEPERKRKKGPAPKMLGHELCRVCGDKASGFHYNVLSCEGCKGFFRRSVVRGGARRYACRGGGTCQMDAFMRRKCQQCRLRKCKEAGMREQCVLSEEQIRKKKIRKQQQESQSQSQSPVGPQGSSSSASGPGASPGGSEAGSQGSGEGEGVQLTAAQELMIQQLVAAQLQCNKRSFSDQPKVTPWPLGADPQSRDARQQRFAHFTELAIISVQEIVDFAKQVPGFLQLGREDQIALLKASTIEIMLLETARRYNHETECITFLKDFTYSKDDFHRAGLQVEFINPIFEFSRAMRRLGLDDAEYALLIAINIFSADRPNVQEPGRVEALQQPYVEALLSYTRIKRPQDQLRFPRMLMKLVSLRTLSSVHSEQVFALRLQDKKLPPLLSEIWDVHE
# Method in brief: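 Transient transfection HepG2 (multiplexed RTUs, GAL4-UAS); NR-Gal4 chimera; 24 h exposure; RNA → RT-PCR → 6-FAM primer extension → HpaI → CE; increase vs DMSO.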
# [17] = target: Hepatocyte nuclear factor 4-alpha (Homo sapiens) (UniProt P41235); experiment: ATG_HNF4a_TRANS: Attagene TRANS-FACTORIAL HepG2 Assay for human Hepatocyte Nuclear Factor 4 alpha (HNF4a) (AID 2282982; active means hit-call score of the fitted dose curve at least 0.9, where 1 is the maximum); settings: HepG2 HNF4a transactivation reporter, mRNA readout
# Chain of Hepatocyte nuclear factor 4-alpha (Homo sapiens) (P41235 whole entry, looked up, the tested form may be a part): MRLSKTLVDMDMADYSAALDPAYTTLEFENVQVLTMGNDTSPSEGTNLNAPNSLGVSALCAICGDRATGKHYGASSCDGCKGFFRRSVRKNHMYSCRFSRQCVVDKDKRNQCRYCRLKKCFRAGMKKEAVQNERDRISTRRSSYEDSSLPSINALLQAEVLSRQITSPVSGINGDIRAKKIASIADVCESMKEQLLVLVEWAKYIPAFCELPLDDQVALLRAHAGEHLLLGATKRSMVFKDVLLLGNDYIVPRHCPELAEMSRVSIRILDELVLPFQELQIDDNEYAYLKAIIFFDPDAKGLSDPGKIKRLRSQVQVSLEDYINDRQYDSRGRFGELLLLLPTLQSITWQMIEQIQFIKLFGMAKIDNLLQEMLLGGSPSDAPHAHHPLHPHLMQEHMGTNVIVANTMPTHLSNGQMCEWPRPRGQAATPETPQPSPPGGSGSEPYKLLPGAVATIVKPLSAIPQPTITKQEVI
# Method in brief: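 Readout is fluorescent reporter-transcript fragments resolved by capillary electrophoresis after RT-PCR from HepG2 cells dosed for 24 h. Cells carried transfected GAL4-UAS reporter constructs measuring exogenous NR-GAL4 chimera activity; DMSO served as baseline.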
# [18] = BSK_3C_TissueFactor: BioMAP Diversity Plus: 3C Assay for Tissue Factor Biomarker Activity (AID 2282997); settings: BioMAP 3C HUVEC, tissue factor biomarker readout; actives raise or lower the signal
# Method in brief: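 Primary human umbilical vein endothelial cells in the 3C system were exposed to test chemical for 24 h, then Tissue Factor measured by ELISA. Activity was fitted bidirectionally against DMSO as negative control and baseline.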
# [19] = BSK_3C_VCAM1: BioMAP Diversity Plus: 3C Assay for Vascular cell adhesion molecule 1 (VCAM1) Biomarker Activity (AID 2282999); settings: BioMAP 3C HUVEC, VCAM1 ELISA, cytokine-stimulated; actives raise or lower the signal
# Method in brief: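 Endothelial cells from human umbilical vein are treated with test chemical. At 24 h, VCAM-1 is measured by ELISA, and responses in either direction are fitted relative to DMSO.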
structure (smiles),measurement,setting,value
CCCCC(CC)COCCO (configuration not stated),outcome,[1],inactive
same,outcome,[2],inactive
same,outcome,[3],inactive
same,outcome,[4],inactive
same,outcome,[5],inactive
same,outcome,[6],inactive
same,outcome,[7],inactive
same,outcome,[8],inactive
same,outcome,[9],inactive
same,outcome,[10],inactive
same,outcome,[11],inactive
O=C1CCC(=O)N1,outcome,[1],inactive
same,outcome,[2],inactive
same,outcome,[12],inactive
same,outcome,[13],inactive
same,outcome,[3],inactive
same,outcome,[4],inactive
same,outcome,[14],inactive
same,outcome,[5],inactive
same,outcome,[6],inactive
same,outcome,[7],inactive
same,outcome,[8],inactive
same,outcome,[9],inactive
same,outcome,[10],inactive
same,outcome,[11],inactive
same,outcome,[15],inactive
O=S1(=O)CC(Cl)(Cl)C(Cl)(Cl)C1,outcome,[1],inactive
same,outcome,[2],inactive
same,outcome,[12],inactive
same,outcome,[16],inactive
same,outcome,[17],inactive
same,outcome,[4],inactive
same,outcome,[14],inactive
same,outcome,[5],inactive
same,outcome,[6],inactive
same,outcome,[7],inactive
same,outcome,[8],inactive
same,outcome,[9],inactive
same,AC50,[10],485 nM (active)
same,outcome,[11],inactive
same,AC50,[15],2670 nM (active)
same,AC50,[18],556 nM (active)
same,AC50,[19],618 nM (active)
CN1CCc2cccc3c2[C@H]1Cc1ccc(O)c(O)c1-3,outcome,[1],inactive
same,outcome,[2],inactive
same,outcome,[12],inactive
same,outcome,[13],inactive
same,outcome,[16],inactive
same,outcome,[17],inactive
same,outcome,[3],inactive
same,outcome,[5],inactive
same,AC50,[6],3590 nM (active)
same,outcome,[7],inactive
same,outcome,[8],inactive
same,AC50,[10],5050 nM (active)
same,outcome,[11],inactive
same,outcome,[15],inactive
